Reference: PubChem BioAssay
Activity calls are given as the source filed them.

Columns and labels:
Albumin (Bos taurus) = Albumin (Bos taurus) (UniProt P02769); assay: compounds binding labelled BSA control protein – biochemical, small-molecule microarray, Alexa647 label, 635/667 nm fluorescence, artefact control for SMM control protein annotation, profiling panel (AID 1118); details: BSA-A647 binding, fluorescence 635 nm, higher = more signal;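 also: score merges 667 nm emission intensity and signal-to-noise per printed compound spot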
[1] = probe aXIP binding to arrayed compounds – biochemical, NeuroSMM set, 635/667 nm fluorescence, primary screen (AID 1119); details: small-molecule microarray, higher = more signal, called active from +8 up or from −8 down;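 also: probe is the protein aXip251-270 applied at 1 µg/mL to compound-printed slides; binding of probe to printed compounds measured as 667 nm fluorescence plus signal to noise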
[2] = probe aNOTCH3 binding on compound microarray – biochemical, small-molecule microarray, 635/667 nm fluorescence, primary screen (AID 1120); details: higher = more signal;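 also: probe is a biotin-tagged antibody raised against NOTCH3 rather than NOTCH3 protein; score merges spot fluorescence near 667 nm with spot signal to noise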
[3] = probe aNOTCH2 binding on compound microarray – biochemical, small-molecule microarray, 635/667 nm fluorescence, primary screen (AID 1121); details: higher = more signal;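 also: score merges feature fluorescence read at 667 nm with its signal to noise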
[4] = target: Carbonic anhydrase 2 (Homo sapiens) (UniProt P00918); assay: compounds binding carbonic anhydrase 2 – biochemical, small-molecule microarray, Alexa647-labelled CAII, profiling panel (AID 1122); details: CAII-A647 binding fluorescence, higher = more signal
[5] = COS7 lysate on small-molecule microarray, probe aHis, 635 nm (AID 1123); details: COS7 cell lysate, fluorescence, higher = more signal;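 also: z-score combines 667nm fluorescence intensity with signal-to-noise per printed compound spot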
[6] = probe aLAP1 signal on lysate-treated microarray – cell lysate, small-molecule microarray, COS7 lysate, primary screen (AID 1124); details: probe aLAP1, fluorescence, higher = more signal;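 also: lysate comes from COS7 cells expressing LAP1 and is applied at 0.3 µg/mL; score merges spot fluorescence near 667 nm with signal-to-noise over triplicate slides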
Sam68 (KHDRBS1) = assay: compounds binding KHDRBS1 protein – biochemical, small-molecule microarray, 635 nm fluorescence, primary screen (AID 1125); details: higher = more signal;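 also: score merges 667 nm channel intensity with signal to noise over triplicate slides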
[7] = test system: Chordin-like protein 2 (CHRDL2); assay: compounds binding chordin-like 2 – biochemical, small-molecule microarray, 635 nm fluorescence, primary screen (AID 1126); details: fluorescence 635 nm, higher = more signal;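 also: printed compound slides probed with Chrdl2 protein at 4 µg/mL for 1 h at 4 C; score merges 667 nm emission intensity with signal to noise over three replicate slides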
[8] = target: Concanavalin-A (Canavalia ensiformis) (UniProt P02866); assay: compounds binding concanavalin A lectin – biochemical, small-molecule microarray, Alexa647 label, 635 nm, artefact control for SMM control protein annotation, primary screen (AID 1127); details: ConA-A647 binding fluorescence, higher = more signal;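 also: z combines 667 nm emission intensity with signal-to-noise across three replicate slides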
[9] = compounds binding Alexa647 anti-His antibody – biochemical, small-molecule microarray, 635 nm fluorescence, artefact control for SMM control protein annotation, primary screen (AID 1128); details: higher = more signal;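 also: score merges feature fluorescence with signal-to-noise for each printed compound spot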
[10] = test system: Human papillomavirus type 1a E7 protein (residues 1-88); assay: HPV1a E7 small-molecule binders, primary screen, biochemical, small-molecule microarray, residues 1-88, 635 nm (AID 1129); details: small-molecule microarray binding, fluorescence 635 nm; higher = more signal
[11] = target: Focal adhesion kinase 1 (Homo sapiens) (UniProt Q05397); assay: PTK2 protein binding on printed compound slides – biochemical, small-molecule microarray, 635/667 nm fluorescence, BSA, DTT, primary screen (AID 1130); details: 635 nm fluorescence, higher = more signal;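 also: composite of spot emission at 667 nm and signal to noise over triplicate slides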
[12] = test system: Fibrinogen (Alexa647-labelled); assay: Alexa647-fibrinogen binding to printed small molecules – biochemical, small-molecule microarray, 635/667 nm fluorescence, artefact control for SMM control-protein annotation, profiling panel (AID 1131); details: fibrinogen-A647 binding fluorescence, higher = more signal;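 also: z-score merges 667 nm fluorescence with per-spot signal-to-noise over triplicate slides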
[13] = target: Follistatin (Homo sapiens) (UniProt P19883); assay: FST protein binding to printed compounds – biochemical, small-molecule microarray, 635/667 nm fluorescence, primary screen (AID 1132); details: 635 nm fluorescence, higher = more signal
[14] = target: Fibroblast growth factor 2 (Homo sapiens) (UniProt P09038); assay: basic fibroblast growth factor binding to printed compounds – biochemical, small-molecule microarray, 635/667 nm fluorescence, primary screen (AID 1133); details: FGF2, fluorescence 635/667, higher = more signal
[15] = JC-1 mitochondrial potential readout, lung cancer cells – cell-based, A549, JC-1 fluorescence, basal, 24 h, 100 nL, profiling panel (AID 1138); details: higher = more signal;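 also: A549 lung adenocarcinoma cells under basal conditions with no added stimulus; test concentration not given here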
Lefty1 = Lefty1 protein binding to printed compounds – biochemical, small-molecule microarray, 635/667 nm fluorescence, primary screen (AID 1139); details: fluorescence 635/667, higher = more signal
[16] = test system: wheat germ agglutinin (Triticum aestivum), Alexa647-labelled; assay: Alexa647-WGA lectin binding to printed small molecules – biochemical, small-molecule microarray, 635/667 nm fluorescence, artefact control for SMM control-protein annotation, profiling panel (AID 1140); details: WGA-A647 binding, 635 nm fluorescence, higher = more signal;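 also: score merges 667 nm feature emission with signal to noise over triplicate slides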
[17] = target: Luciferin 4-monooxygenase (Photinus pyralis) (UniProt P08659); assay: inhibition of purified Photinus pyralis luciferase – biochemical, luminescence, purified enzyme, 2006 set, primary screen (AID 1141); details: purified firefly luciferase, SteadyGlo luminescence, 30 min; higher = more signal, called active from +8 up or from −8 down;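 also: cell-free assay with purified firefly luciferase at 100 ng per well in PBS; test concentration not given here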
Luciferin 4-monooxygenase (Photinus pyralis), sequence (P08659 whole entry, looked up): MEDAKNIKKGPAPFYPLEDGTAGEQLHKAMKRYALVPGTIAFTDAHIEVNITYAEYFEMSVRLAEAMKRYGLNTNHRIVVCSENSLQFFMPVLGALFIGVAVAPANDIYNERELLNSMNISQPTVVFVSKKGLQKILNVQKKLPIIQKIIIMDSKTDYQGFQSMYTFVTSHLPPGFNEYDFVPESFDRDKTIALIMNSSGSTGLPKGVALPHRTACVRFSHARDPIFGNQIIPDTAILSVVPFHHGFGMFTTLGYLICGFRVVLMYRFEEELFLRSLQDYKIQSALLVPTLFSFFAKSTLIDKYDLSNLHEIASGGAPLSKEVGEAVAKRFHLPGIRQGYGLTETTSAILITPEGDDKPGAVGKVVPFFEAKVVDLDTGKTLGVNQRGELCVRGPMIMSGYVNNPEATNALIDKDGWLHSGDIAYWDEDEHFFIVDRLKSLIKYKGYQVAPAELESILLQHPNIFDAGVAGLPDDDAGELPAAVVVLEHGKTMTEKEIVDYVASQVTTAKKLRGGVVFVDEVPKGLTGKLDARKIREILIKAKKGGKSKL

Concanavalin-A (Canavalia ensiformis), sequence (P02866 whole entry, looked up): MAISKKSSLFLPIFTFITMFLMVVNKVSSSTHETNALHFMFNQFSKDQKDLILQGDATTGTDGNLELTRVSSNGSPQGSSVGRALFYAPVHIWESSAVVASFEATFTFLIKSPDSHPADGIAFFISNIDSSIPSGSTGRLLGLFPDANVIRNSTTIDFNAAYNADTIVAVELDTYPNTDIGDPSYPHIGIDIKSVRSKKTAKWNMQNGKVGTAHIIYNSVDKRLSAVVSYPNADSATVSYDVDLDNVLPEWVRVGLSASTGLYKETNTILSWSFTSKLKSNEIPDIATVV
Fibroblast growth factor 2 (Homo sapiens), sequence (P09038 whole entry, looked up): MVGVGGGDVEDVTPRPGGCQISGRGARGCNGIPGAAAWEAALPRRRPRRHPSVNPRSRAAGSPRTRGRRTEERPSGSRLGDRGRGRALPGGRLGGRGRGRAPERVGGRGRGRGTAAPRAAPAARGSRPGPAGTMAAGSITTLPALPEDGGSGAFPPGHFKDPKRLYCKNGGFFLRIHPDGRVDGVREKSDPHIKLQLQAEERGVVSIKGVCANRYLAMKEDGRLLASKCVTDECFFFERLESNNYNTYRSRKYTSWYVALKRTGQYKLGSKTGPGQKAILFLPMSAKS
Follistatin (Homo sapiens), sequence (P19883 whole entry, looked up): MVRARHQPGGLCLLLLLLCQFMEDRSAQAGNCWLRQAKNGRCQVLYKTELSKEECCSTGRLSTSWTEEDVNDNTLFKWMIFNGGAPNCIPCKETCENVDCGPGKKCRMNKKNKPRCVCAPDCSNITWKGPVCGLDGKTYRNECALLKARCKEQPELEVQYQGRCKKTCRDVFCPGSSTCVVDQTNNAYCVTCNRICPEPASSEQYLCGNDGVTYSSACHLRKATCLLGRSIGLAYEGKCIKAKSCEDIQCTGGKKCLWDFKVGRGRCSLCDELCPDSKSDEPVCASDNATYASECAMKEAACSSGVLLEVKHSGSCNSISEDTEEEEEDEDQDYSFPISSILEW
Albumin (Bos taurus), sequence (P02769 whole entry, looked up): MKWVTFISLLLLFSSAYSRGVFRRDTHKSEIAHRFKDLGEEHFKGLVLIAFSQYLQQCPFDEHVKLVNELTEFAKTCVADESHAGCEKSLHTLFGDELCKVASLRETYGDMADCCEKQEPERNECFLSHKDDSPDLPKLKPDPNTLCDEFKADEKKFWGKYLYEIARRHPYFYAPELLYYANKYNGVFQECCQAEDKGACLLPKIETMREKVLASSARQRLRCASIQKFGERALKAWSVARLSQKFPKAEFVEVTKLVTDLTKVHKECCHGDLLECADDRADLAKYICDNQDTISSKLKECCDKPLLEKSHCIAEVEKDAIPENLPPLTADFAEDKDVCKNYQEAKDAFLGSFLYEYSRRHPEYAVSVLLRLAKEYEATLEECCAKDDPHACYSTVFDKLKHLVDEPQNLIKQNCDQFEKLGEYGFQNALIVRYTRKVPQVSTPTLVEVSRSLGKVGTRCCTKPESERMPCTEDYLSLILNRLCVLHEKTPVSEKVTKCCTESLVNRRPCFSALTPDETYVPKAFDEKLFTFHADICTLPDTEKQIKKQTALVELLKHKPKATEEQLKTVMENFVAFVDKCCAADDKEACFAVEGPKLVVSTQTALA
Focal adhesion kinase 1 (Homo sapiens), sequence (Q05397 whole entry, looked up): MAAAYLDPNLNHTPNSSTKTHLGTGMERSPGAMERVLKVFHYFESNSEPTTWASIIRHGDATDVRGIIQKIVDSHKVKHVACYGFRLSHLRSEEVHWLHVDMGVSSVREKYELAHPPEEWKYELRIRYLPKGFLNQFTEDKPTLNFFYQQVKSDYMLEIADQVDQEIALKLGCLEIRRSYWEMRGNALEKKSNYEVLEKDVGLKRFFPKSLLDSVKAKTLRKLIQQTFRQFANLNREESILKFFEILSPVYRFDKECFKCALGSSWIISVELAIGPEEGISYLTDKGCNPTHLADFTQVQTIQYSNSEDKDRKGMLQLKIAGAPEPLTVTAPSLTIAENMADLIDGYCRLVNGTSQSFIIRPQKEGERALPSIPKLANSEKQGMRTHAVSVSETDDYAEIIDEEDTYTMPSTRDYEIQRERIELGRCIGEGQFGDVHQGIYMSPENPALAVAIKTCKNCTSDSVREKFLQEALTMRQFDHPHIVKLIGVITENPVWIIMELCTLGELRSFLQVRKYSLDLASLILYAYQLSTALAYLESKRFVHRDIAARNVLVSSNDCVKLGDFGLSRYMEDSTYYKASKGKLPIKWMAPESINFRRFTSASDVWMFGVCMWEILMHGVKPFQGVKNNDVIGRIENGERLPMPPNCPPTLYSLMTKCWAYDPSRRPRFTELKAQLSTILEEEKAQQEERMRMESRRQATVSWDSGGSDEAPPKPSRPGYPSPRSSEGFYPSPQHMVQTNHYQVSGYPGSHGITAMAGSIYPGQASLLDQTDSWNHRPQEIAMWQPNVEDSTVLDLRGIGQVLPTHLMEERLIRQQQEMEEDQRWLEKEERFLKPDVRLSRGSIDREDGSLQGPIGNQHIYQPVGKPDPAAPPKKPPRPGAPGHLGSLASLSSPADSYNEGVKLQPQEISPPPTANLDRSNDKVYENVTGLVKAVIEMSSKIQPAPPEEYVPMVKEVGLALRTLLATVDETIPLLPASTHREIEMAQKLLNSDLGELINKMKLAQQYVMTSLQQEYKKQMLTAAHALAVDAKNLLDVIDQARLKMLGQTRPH

C[C@@H](c1ccccc1)N1C(=O)[C@H]2[C@H]3[C@H](O)[C@H](O)CC(=NOCc4ccccc4)[C@@H]3CC[C@H]2C1=O
composite z-score (Albumin (Bos taurus)): 0.758 | composite Z-score [1]: 0.081 (inactive) | composite z-score [2]: -0.0055 | composite z-score [3]: -0.0467 | composite z-score [4]: -0.247 | composite z-score [5]: 0.043 | composite z-score [6]: 0.017 | composite z-score (Sam68 (KHDRBS1)): -0.105 | composite z-score [7]: 0.823 | composite z-score [8]: -0.577 | composite z-score [9]: 0.151 | composite z-score [10]: -0.513 | composite z-score [11]: 0.0826 | composite z-score [12]: 0.0844 | composite z-score [13]: -0.7 | composite z-score [14]: -0.0815 | z-score [15]: -0.781 | composite z-score (Lefty1): -0.684 | composite z-score [16]: 0.32 | z-score [17]: 0.747 (inactive)

C=C(C)C(=O)OC[C@H]1CN2[C@@H](CC[C@@H](C)[C@@H]2c2ccc(Br)cc2)C(=O)O1
composite z-score (Albumin (Bos taurus)): -0.625 | composite Z-score [1]: 0.27 (inactive) | composite z-score [2]: -0.0362 | composite z-score [3]: -0.104 | composite z-score [4]: 0.079 | composite z-score [5]: 0.379 | composite z-score [6]: 0.318 | composite z-score (Sam68 (KHDRBS1)): 0.428 | composite z-score [7]: 0.698 | composite z-score [8]: -0.426 | composite z-score [9]: 2.44 | composite z-score [10]: 0.0456 | composite z-score [11]: -0.174 | composite z-score [12]: -0.613 | composite z-score [13]: 0.489 | composite z-score [14]: 0.108 | z-score [15]: 0.47 | composite z-score (Lefty1): 0.264 | composite z-score [16]: -0.034 | z-score [17]: -2.88 (inactive)

C#CCCCON=C1C[C@@H](O)[C@@H](O)[C@@H]2[C@@H]3C(=O)N(C[C@@H]4CCCO4)C(=O)[C@@H]3CC[C@@H]12
composite z-score (Albumin (Bos taurus)): 0.211 | composite Z-score [1]: -0.294 (inactive) | composite z-score [2]: -0.047 | composite z-score [3]: -0.0614 | composite z-score [4]: 0.406 | composite z-score [5]: 0.31 | composite z-score [6]: 0.221 | composite z-score (Sam68 (KHDRBS1)): 0.254 | composite z-score [7]: 0.264 | composite z-score [8]: 0.842 | composite z-score [9]: 0.265 | composite z-score [10]: 0.439 | composite z-score [11]: -0.14 | composite z-score [12]: 0.527 | composite z-score [13]: 0.378 | composite z-score [14]: 0.222 | z-score [15]: 0.441 | composite z-score (Lefty1): 0.554 | composite z-score [16]: 0.553 | z-score [17]: -0.106 (inactive)

C#CCCCON=C1C[C@@H](O)[C@@H](O)[C@@H]2[C@@H]3C(=O)N(CC)C(=O)[C@@H]3CC[C@H]12
composite z-score (Albumin (Bos taurus)): -0.0021 | composite Z-score [1]: 0.52 (inactive) | composite z-score [2]: -0.118 | composite z-score [3]: -0.148 | composite z-score [4]: 0.728 | composite z-score [5]: 1.35 | composite z-score [6]: 0.187 | composite z-score (Sam68 (KHDRBS1)): 0.866 | composite z-score [7]: -0.0382 | composite z-score [8]: -0.357 | composite z-score [9]: 1.93 | composite z-score [10]: 0.286 | composite z-score [11]: -0.442 | composite z-score [12]: 0.636 | composite z-score [13]: -0.473 | composite z-score [14]: -0.0374 | z-score [15]: -0.27 | composite z-score (Lefty1): 0.162 | composite z-score [16]: 1.07 | z-score [17]: 0.0384 (inactive)

COc1ccc(COC(=O)NN=C2C[C@@H](O)[C@@H](O)[C@@H]3[C@@H]4C(=O)N(c5cccc(Oc6ccccc6)c5)C(=O)[C@@H]4CC[C@H]23)cc1
composite z-score (Albumin (Bos taurus)): 0.64 | composite Z-score [1]: -0.626 (inactive) | composite z-score [2]: 0.0793 | composite z-score [3]: -0.0665 | composite z-score [4]: -0.0831 | composite z-score [5]: 0.852 | composite z-score [6]: -0.0241 | composite z-score (Sam68 (KHDRBS1)): -0.546 | composite z-score [7]: -0.636 | composite z-score [8]: 0.433 | composite z-score [9]: 0.362 | composite z-score [10]: -0.476 | composite z-score [11]: 0.407 | composite z-score [12]: 0.744 | composite z-score [13]: -0.355 | composite z-score [14]: -0.603 | z-score [15]: -0.593 | composite z-score (Lefty1): -0.258 | composite z-score [16]: 0.916 | z-score [17]: 0.911 (inactive)

CC(CCN1CCc2nc(-c3ccccc3)c(-c3ccccc3)cc2C1)=NO[C@@H](C)c1cc(-c2c(C)cc(C)cc2C)no1
composite z-score (Albumin (Bos taurus)): 0.554 | composite Z-score [1]: 0.0956 (inactive) | composite z-score [2]: -0.0918 | composite z-score [3]: -0.164 | composite z-score [4]: 0.0148 | composite z-score [5]: 0.157 | composite z-score [6]: -0.0375 | composite z-score (Sam68 (KHDRBS1)): -0.0575 | composite z-score [7]: -0.583 | composite z-score [8]: 0.613 | composite z-score [9]: 0.962 | composite z-score [10]: -0.444 | composite z-score [11]: -0.228 | composite z-score [12]: 0.496 | composite z-score [13]: -0.289 | composite z-score [14]: -0.44 | z-score [15]: 0.281 | composite z-score (Lefty1): -0.0591 | composite z-score [16]: 0.493 | z-score [17]: 0.618 (inactive)
